Compounds with a hit are over-represented: about 3.2% of the library has one in this group of screens.
RE007 growth inh – qHTS Assay for Inhibitors of the HIV-1 protein Vpr. S. pombe RE007 Vpr strain, BacTiter-Glo ATP luminescence, 24 h. Potency, µM (top dose mostly 92.2 µM), most hits filed as inhibitors. 360,000 compounds, 0.21% hits. AID 651644, 2012; active = well fitted falling curve with a large enough effect; inconclusive = small, poorly fitted or top-dose-only effect; inactive = no such curve, though single readings can be large or run the other way; note: nearly all actives have a fitted effect of over 50% in size
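Fission yeast RE007 carrying one integrated HIV-1 vpr copy, seeded at OD 0.01 in PMG+AL medium with 23 nL pinned compound. Grown 24 h at 30 degrees; viability read by BacTiter-Glo luminescence after 5 min.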
Tb PYK inh – qHTS of Trypanosoma Brucei Inhibitors; pyruvate kinase (Trypanosoma brucei), Q57TT1; TbPYK enzyme, Kinase-Glo Plus ATP luminescence, 45 min; Potency, µM (doses to about 76.8 µM), hits mostly inhibitors; 410,000 compounds, 0.12% hits; AID 624173, 2012; note: nearly all actives have a fitted effect of over 50% in size
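Readout: single end-point luminescence (Kinase-Glo Plus, 10 min). Reaction conditions were TbPYK/substrate plus 130 uM ADP, 45 min at RT, pH 7.2 TEA buffer. No-enzyme wells served as controls, and data were normalized before concentration-response fitting.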
LmPK inh – qHTS Assay for Inhibitors of Leishmania Mexicana Pyruvate Kinase (LmPK) | Q27686 | purified LmPK, Kinase-Glo ATP luminescence, 1 h | Potency, µM (titrated, usually from 57.5 µM), hits mostly inhibitors | 290,000 compounds, 0.37% hits | AID 1721, 2009
Target sequence (Q27686 whole entry, looked up): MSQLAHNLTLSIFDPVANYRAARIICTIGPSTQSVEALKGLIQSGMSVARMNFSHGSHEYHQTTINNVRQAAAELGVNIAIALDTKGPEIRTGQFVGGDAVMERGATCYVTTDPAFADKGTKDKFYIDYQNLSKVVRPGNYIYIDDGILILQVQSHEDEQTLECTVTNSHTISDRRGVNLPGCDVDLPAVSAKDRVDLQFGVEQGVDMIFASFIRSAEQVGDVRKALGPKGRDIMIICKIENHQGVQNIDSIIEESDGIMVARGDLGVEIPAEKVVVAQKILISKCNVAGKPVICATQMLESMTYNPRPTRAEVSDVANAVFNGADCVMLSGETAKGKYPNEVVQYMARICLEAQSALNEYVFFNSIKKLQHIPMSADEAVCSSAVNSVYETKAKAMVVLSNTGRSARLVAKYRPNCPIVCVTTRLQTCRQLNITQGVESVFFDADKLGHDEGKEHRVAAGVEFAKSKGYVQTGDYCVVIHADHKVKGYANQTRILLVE
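In 50 mM imidazole pH 7.2 with 7 mM MgCl2, LmPK (0.1 nM) turned over PEP (0.5 mM) and ADP (0.1 mM) for 1 h at room temperature. Luciferase read-out of ATP.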
Sm TGR block – qHTS Assay for the Inhibitors of Schistosoma Mansoni Peroxiredoxins; Schistosoma mansoni thioredoxin glutathione reductase (TGR), Q962Y6; 360,000 compounds, 3% hits; purified TGR, DTNB reduction, TNB absorbance 405 nm; Potency, µM (doses to about 114 µM), most hits filed as inhibitors; AID 485364, 2010; note: nearly all actives have a fitted effect of over 60% in size
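Kinetic colorimetric format: TGR-catalysed, NADPH-driven DTNB reduction monitored via TNB absorbance. Enzyme dispensed at 20 nM; compound exposure 15 min at room temperature before reaction start.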
AMA1-RON2 inh – qHTS for Inhibitors of AMA1-RON; Towards Development of Antimalarial Drug Lead: Primary Screen. AlphaScreen AMA1-biotinylated RON2 peptide binding. 360,000 compounds, 0.2% hits. Plasmodium falciparum AMA1 (3D7) - RON2 peptide interaction. Potency, µM (series often up to 58.2 µM), hits mostly inhibitors; note: nearly all actives have a fitted effect of over 45% in size
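AMA1 (3D7) with his tag at 25 nM final met compounds first, then biotinylated RON2 peptide at 25 nM; detection used donor plus acceptor beads, 10 µg/mL apiece, read by AlphaScreen after 30 min at room temperature.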
Numbers stand for hits; [ ] = another dose, or the depositor's remark. Unless noted, calls come from the whole dose curve; as a rule, active = well fitted curve in the direction sought with a large enough effect; inconclusive = small, poorly fitted or top-dose-only effect, or another doubt; inactive = no such curve, though single readings can be large; an effect the other way counts as inactive or inconclusive.

`S=C(NCc1ccccc1)Nc1nccs1` gave RE007 growth inh inactive, Tb PYK inh inactive, LmPK inh inactive, Sm TGR block 3.2µM and AMA1-RON2 inh inactive.
Screening Cc1ccc(C)c(-c2nnc(NC(=O)C3=COCCO3)o2)c1 returned RE007 growth inh inactive, Tb PYK inh inactive, Sm TGR block inactive and AMA1-RON2 inh inactive.
`Cc1cccc(NCc2ccc(O)c3ncccc23)c1` gave RE007 growth inh inactive, Tb PYK inh inactive, LmPK inh inactive, Sm TGR block 0.1µM and AMA1-RON2 inh inactive.
For Cc1ccc2oc(C(=O)N(C)Cc3ccc(C)o3)c(C)c2c1 the results were RE007 growth inh inconclusive, Tb PYK inh inconclusive, LmPK inh inactive, Sm TGR block 2.2µM and AMA1-RON2 inh inactive.
Screening Oc1ccc(CNc2ccc(F)cc2)c2cccnc12 returned RE007 growth inh inconclusive, Tb PYK inh inactive, LmPK inh inactive, Sm TGR block inconclusive and AMA1-RON2 inh inconclusive.
`COc1ccc(Cn2c(=O)c3oc4ccccc4c3n(CC(=O)Nc3c(C)cccc3C)c2=O)cc1` gave Tb PYK inh inactive and Sm TGR block inactive.
`Cc1ccc2c(C(=O)CN3CCCCC3)c(C)[nH]c2c1` gave RE007 growth inh inactive, Tb PYK inh inactive, LmPK inh inactive, Sm TGR block 20µM and AMA1-RON2 inh inactive.
For COC(=O)c1ccccc1NC(=S)NC(=O)c1ccccc1 the results were RE007 growth inh inactive, Tb PYK inh inactive, LmPK inh inactive, Sm TGR block 11µM and AMA1-RON2 inh inactive.
`Cc1ccc(-n2ncc(C(=O)NCCN3CCN(C)CC3)c2C2CCN(C(=O)OC(C)(C)C)CC2)c(C)c1` gave Tb PYK inh inactive and Sm TGR block inactive.
For Cc1ccc(S(=O)(=O)N2CCN(C(=O)CSc3ncc(C(F)(F)F)cc3Cl)CC2)cc1 the results were RE007 growth inh inactive, Tb PYK inh inactive, LmPK inh inactive, Sm TGR block 35µM and AMA1-RON2 inh inactive.
For c1ccc2c(c1)nnn1c3ccccc3nc21 the results were LmPK inh 10µM and Sm TGR block inactive.
CCn1nc(C)c(CN2CCc3c([nH]c4ccccc34)C2c2ccc(F)c(OC)c2)c1C (centres undefined) was read as RE007 growth inh inactive, Tb PYK inh inactive, LmPK inh inactive, Sm TGR block inactive and AMA1-RON2 inh 40µM.
For CCN1C(=O)[C@H]2[C@@H](c3ccc(-c4ccc(F)cc4)c(OC)c3)N[C@@](CC(C)C)(C(=O)OC)[C@H]2C1=O the results were Sm TGR block 40µM.
CCOC(=O)c1c(NS(=O)(=O)c2ccc(Br)cc2)sc2c1CCC2 was read as RE007 growth inh inactive, Tb PYK inh 28µM and AMA1-RON2 inh inactive.
For Cc1ccccc1-c1nc(CS(=O)(=O)CC(=O)N2CCCCC2)c(C)o1 the results were RE007 growth inh inactive, Tb PYK inh inactive, LmPK inh inactive, Sm TGR block 22µM and AMA1-RON2 inh inactive.
For COc1ccc(NC(=O)CSc2nnc(Cc3cccn3C)n2-c2ccc(F)cc2)cc1OC the results were RE007 growth inh inactive, Tb PYK inh inactive, LmPK inh inactive, Sm TGR block 44.7µM and AMA1-RON2 inh inactive.
For Nc1ccc(N)c(C(=O)O)c1 the results were RE007 growth inh inactive, Tb PYK inh inactive, LmPK inh inconclusive, Sm TGR block 18µM and AMA1-RON2 inh 8.9µM.
`O=C(NCc1ccccn1)c1cc2n(n1)C(C(F)(F)F)CC(c1ccco1)N2` (centres undefined) gave RE007 growth inh inactive, Tb PYK inh inactive, LmPK inh inactive, Sm TGR block 40µM and AMA1-RON2 inh inactive.
CCCC(=O)O[C@]1(C(=O)COC(=O)CC)[C@@H](C)C[C@H]2[C@@H]3CCC4=CC(=O)C=C[C@@]4(C)[C@@]3(F)[C@H](O)C[C@@]21C was read as Tb PYK inh inactive.
`Cc1cc(NC(=O)CCOc2ccc(F)cc2)no1` gave RE007 growth inh inactive, Tb PYK inh inactive, LmPK inh inactive, Sm TGR block 0.71µM and AMA1-RON2 inh inactive.
`O=C(Nc1ccc(Nc2ccccc2)cc1)c1cccc(F)c1` gave RE007 growth inh inactive, Tb PYK inh inactive, LmPK inh inactive, Sm TGR block inactive and AMA1-RON2 inh inactive.
Screening CO[C@@H]1[C@@H]([C@H](C)[C@@H]2O[C@@]3(CC[C@@](C)([C@H]4CC[C@@](C)([C@H]5O[C@H]([C@H]6O[C@](C)(O)[C@H](C)C[C@@H]6C)C[C@H]5O[C@H]5C[C@@H](OC)[C@H](OC)[C@@H](C)O5)O4)O3)C[C@@H](O)[C@@H]2C)O[C@@](O)(CC(=O)O)[C@H](C)[C@H]1OC returned Tb PYK inh inactive.
Screening COC(=O)c1ccc2c(=O)n(CCCCCC(=O)N3CCN(c4cc(Cl)ccc4C)CC3)c(=O)[nH]c2c1 returned Tb PYK inh inactive and Sm TGR block inactive.
For CCN(CC)CCOC(=O)C(Cc1ccco1)Cc1cccc2ccccc12 (centres undefined) the results were RE007 growth inh inactive, Tb PYK inh inactive and AMA1-RON2 inh 25µM.
CCOC(=O)C(=O)Nc1cc(C)on1 was read as RE007 growth inh inactive, Tb PYK inh inactive, LmPK inh 16µM, Sm TGR block inactive and AMA1-RON2 inh inactive.
For Cc1cc2c(c(=O)n1Cc1cccnc1)C(c1cccs1)C(C#N)=C(N)O2 (centres undefined) the results were RE007 growth inh inactive, Tb PYK inh inactive, LmPK inh inactive, Sm TGR block 10µM and AMA1-RON2 inh inactive.
Screening COc1ccc(NC(=O)c2cccc3ccccc23)cc1 returned RE007 growth inh inactive, Tb PYK inh inactive, LmPK inh inactive, Sm TGR block 89µM and AMA1-RON2 inh inactive.
`CCOc1ccc(CCNC(=O)c2ccc3c(c2)N(Cc2ccccc2)C(=O)c2ccccc2S3=O)cc1OCC` (centres undefined) gave Tb PYK inh inactive and Sm TGR block inactive.
Screening O=C(N/N=C/c1ccc(N2CCCCC2)o1)c1ccccc1 returned RE007 growth inh inactive, Tb PYK inh 22µM, LmPK inh inactive, Sm TGR block 7.9µM and AMA1-RON2 inh inactive[11.6 µM].
O=C(NNC(=O)C1CCCCC1)c1ccco1 was read as RE007 growth inh inactive, Tb PYK inh inactive, LmPK inh inactive, Sm TGR block inactive and AMA1-RON2 inh inactive.
Screening Cc1[nH]c2ccccc2c1C(O)CN1CCC2(CC1)OCCO2 (centres undefined) returned RE007 growth inh inactive, Tb PYK inh inactive, LmPK inh inactive, Sm TGR block 16µM and AMA1-RON2 inh inactive.
Screening O=c1c2ccccc2ncn1-c1ccc(Cl)cc1Cl returned RE007 growth inh inactive, Tb PYK inh inactive, LmPK inh inactive, Sm TGR block inactive and AMA1-RON2 inh inactive.
Screening CN(Cc1ccon1)C(=O)CC1C(=O)NCCN1Cc1cccc(Oc2ccccc2)c1 (centres undefined) returned RE007 growth inh inactive, Tb PYK inh inactive, LmPK inh inactive, Sm TGR block inconclusive and AMA1-RON2 inh inactive.
COc1ccc(OCCN(C)Cc2c(O)ccc3ccccc23)cc1 was read as RE007 growth inh inactive, Tb PYK inh inactive, LmPK inh inactive, Sm TGR block 1.1µM and AMA1-RON2 inh inactive.
